Results taken from PubChem BioAssay (NCATS).
Records with an inconclusive call do not appear. Activity calls are given as the source filed them. Calls follow the shape of the dose curve; as a rule, active = well fitted curve in the direction sought with a large enough effect; inconclusive = small, poorly fitted or top-dose-only effect, or another doubt; inactive = no such curve, though single readings can be large; an effect the other way counts as inactive or inconclusive.

How the values were obtained:
[1] = molecular target: Luciferin 4-monooxygenase (Photinus pyralis) (UniProt P08659); assay: Primary firefly luciferase (FLuc) qHTS assay for identification of artifact compounds. (AID 1845220); also: nearly all actives have a fitted effect of over 60% in size; also: potency is read from the fitted curve at half-maximal effect
Procedure, shortened: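 qHTS, 15 min compound preincubation with substrate (10 uM luciferin, 10 uM ATP) at RT, then 10 nM FLuc; 5 min; luminescence; % inhibition vs no-enzyme/DMSO controls, 4-parameter Hill fit.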

[2] = Primary fluorescence-based thiol-reactive (MSTI) qHTS assay for identification of artifact compounds. (AID 1845221);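 also: series mostly up to about 54 µM; thiol-reactive compounds lower the probe fluorescence signal; nearly all actives have a fitted effect of over 65% in size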
Procedure, shortened: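 Probe: MSTI 4 uM, PBS pH 7.4, 2% DMSO. Incubation 1 h, RT, light-protected. Readout fluorescence 525/598 nm.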

[3] = test system: Nanoluciferase (engineered Oplophorus gracilirostris luciferase); assay: Primary Nanoluciferase (NLuc) qHTS assay for identification of artifact compounds. (AID 1845222); also: series mostly up to about 54 µM
Procedure, shortened: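 Luminescence read-out of secreted NLuc in S16 cell conditioned medium (1:55); compounds tested with 15 min RT preincubation, then Nano-Glo substrate 1:100, 5 min. % inhibition vs no-enzyme and DMSO controls, 4-parameter Hill fit.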

[4] = Primary redox qHTS assay for identification of artifact compounds. (AID 1845223)
Procedure, shortened: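 Redox-cycling detection via DTT (250 uM final) oxidation coupled to Amplex Red (25 uM)/HRP (250 mU/mL) in HBSS. 15 min preincubation plus 30 min after DTT, room temperature. Ex/Em 525/598 nm; 4-parameter Hill fit against DMSO and 10 uM DA3003.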

Measured: Potency

CCN1CCN(c2cc(-c3ccc(F)cc3)c3c(n2)CCCCCC3)CC1
inactive: [1] | [2] | [3] | [4]

O=C1CC[C@H](C(=O)N2CCCCC2)N1
inactive: [1] | [2] | [3] | [4]

C=CC[N+]1([C@H]2C[C@H]3[C@@H]4CC[C@H]5C[C@H](OC(C)=O)[C@@H](N6CCCCC6)C[C@]5(C)[C@H]4CC[C@]3(C)[C@H]2OC(=O)CC)CCCCC1
inactive: [1] | [2] | [3]

CC(=O)Oc1ccc(C2(c3ccc(OC(C)=O)cc3)Oc3ccccc3NC2=O)cc1
inactive: [1] | [2] | [3] | [4]

CCCCNc1ccc(C(=O)OCCN(CC)CC)cc1
inactive: [1] | [2] | [3] | [4]

CCOC(=O)c1ccc(OCCN2C[C@H](O)[C@@H](O)[C@H](O)[C@H]2CO)cc1
inactive: [1] | [2] | [3] | [4]

CCCN(CCC)C(=O)C(CCC(=O)OCCCN1CCN(CCOC(=O)Cc2c(C)n(C(=O)c3ccc(Cl)cc3)c3ccc(OC)cc23)CC1)NC(=O)c1ccccc1 (stereo not drawn)
inactive: [1] | [2] | [3] | [4]

O=C1NC(=O)/C(=C/c2ccc3c(c2)OC(F)(F)O3)S1
active: [1] 9.53 µM
inactive: [2] | [3] | [4]

C[N+]1(CC2COC(c3ccccc3)(c3ccccc3)O2)CCCCC1 (stereo not drawn)
inactive: [1] | [2] | [3] | [4]

CCNC(=O)NCCCOc1cccc(CN2CCCCC2)c1
inactive: [1] | [2] | [3] | [4]

CC(=O)Nc1ccn(C2COC(COC(=O)c3ccccc3)O2)c(=O)n1 (stereo not drawn)
inactive: [1] | [2] | [3] | [4]
